Of roughly 7,900 targets only a part is listed; those with a hit were picked by preference. About 0.6% of all pairs of compound and target were hits.
How the values were obtained:
Test in all cases: log2 fold change, soluble protein after heating vs DMSO (PISA); higher = thermal stabilisation; K562 cells, 10 uM, 30 min; active = over 0.2 and 3.5 SD of the protein, either way, in both replicates (recomputed)
IRAK-1-4 Inhibitor I = compound: C1COCCN1CCN2C3=CC=CC=C3N=C2NC(=O)C4=CC(=CC=C4)[N+](=O)[O-] [IRAK-1-4 Inhibitor I]
How it was run: (§1)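 Soluble protein was defined as the supernatant after 21,000xg for 90 min. It came from K562 cells at 2×10^6 cells/mL given 10 μM compound for 30 min, heated in aliquots for 3 min across 48°C-58°C, pooled, and extracted in PBS with 0.5% NP-40 at 4°C, and was quantified by TMTpro 16plex LC-MS/MS with equalised channel sums. Thermal stability against control samples, from duplicates, is reported as log2 fold change.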

ibrutinib = compound: C=CC(=O)N1CCC[C@@H](n2nc(-c3ccc(Oc4ccccc4)cc3)c3c(N)ncnc32)C1 [ibrutinib]
How it was run: as §1

[1] = compound: CC(=O)c1cnc2ccc(-c3cc(Cl)c(O)c(Cl)c3)nc2c1N[C@H]1CC[C@H](CN(C)C)CC1
How it was run: as §1

ralimetinib = compound: CC(C)(C)Cn1c(N)nc2ccc(-c3[nH]c(C(C)(C)C)nc3-c3ccc(F)cc3)nc21 [ralimetinib]
How it was run: as §1

[2] = compound: CC(C)(O)CC(=O)NCCn1ccc2ncnc(Nc3ccc(Oc4cccc(C(F)(F)F)c4)c(Cl)c3)c21
How it was run: as §1

[3] = compound: CC(C)C1=C2N=C(C=C(N2N=C1)NCC3=CC=CC=C3)NCCCCCCN
How it was run: as §1

[4] = compound: CC(C)C[C@@H](C=O)NC(=O)[C@H](CC(C)C)NC(=O)[C@H](CC(C)C)NC(=O)OCc1ccccc1
How it was run: as §1

pinometostat = compound: CC(C)N(C[C@H]1O[C@@H](n2cnc3c(N)ncnc32)[C@H](O)[C@@H]1O)[C@H]1C[C@@H](CCc2nc3cc(C(C)(C)C)ccc3[nH]2)C1 [pinometostat]
How it was run: as §1

[5] = compound: CC1=C(C(CC(=O)N1)C2=CC=C(C=C2)C(F)(F)F)C(=O)NC3=C(C=C4C(=C3)C=NN4)F
How it was run: as §1

[6] = compound: CC1=C(C2=C(C=C1)C(=O)C3=CC=CC=C3N2CCCN)C
How it was run: as §1

[7] = compound: CC1=C(C=C(C=C1)NC(=O)C2=CC(=CC=C2)C(C)(C)C#N)NC3=CC4=C(C=C3)N=CN(C4=O)C
How it was run: as §1

[8] = compound: CC1=C(C=C(C=C1)NC(=O)C2=CC(=CC=C2)N(C)C)NC(=O)C3=CC=C(C=C3)O
How it was run: as §1

[9] = compound: CC1=CC=C(C=C1)SC2=C3C=C(SC3=CN=C2)C(=O)N
How it was run: as §1

[10] = compound: CC1=NC(=CC=C1)C2=C(N=C(N2)C(C)(C)C)C3=CC4=NC=CN=C4C=C3
How it was run: as §1

Nexturastat A = compound: CCCCN(Cc1ccc(C(=O)NO)cc1)C(=O)Nc1ccccc1 [Nexturastat A]
How it was run: as §1

vemurafenib = compound: CCCS(=O)(=O)Nc1ccc(F)c(C(=O)c2c[nH]c3ncc(-c4ccc(Cl)cc4)cc23)c1F [vemurafenib]
How it was run: as §1

[11] = compound: CCCS(=O)(=O)Nc1ccc(F)c(C(=O)c2c[nH]c3ncc(Cl)cc23)c1F
How it was run: as §1

[12] = compound: CCCc1cc(C)[nH]c(=O)c1CNC(=O)c1cc(-c2ccnc(N3CCN(C)CC3)c2)cc2c1cnn2C(C)C
How it was run: as §1

givinostat = compound: CCN(CC)Cc1ccc2cc(COC(=O)Nc3ccc(C(=O)NO)cc3)ccc2c1 [givinostat]
How it was run: as §1

barasertib = compound: CCN(CCCOc1ccc2c(Nc3cc(CC(=O)Nc4cccc(F)c4)[nH]n3)ncnc2c1)CCOP(=O)(O)O [barasertib]
How it was run: as §1

Measured: log2 fold change

GLUD2 (UniProt P49448)
inactive: IRAK-1-4 Inhibitor I 0.025 | ibrutinib 0.045 | [1] 0.113 | ralimetinib 0 | [2] 0.098 | [3] -0.041 | [4] 0.014 | pinometostat -0.013 | [5] -0.098 | [6] 0.127 | [7] 0.104 | [8] 0.006 | [9] -0.062 | [10] -0.015 | Nexturastat A -0.045 | vemurafenib 0.017 | [11] 0.006 | [12] 0.238 | givinostat -0.107 | barasertib 0.015

HBQ1 (UniProt P09105)
UniProt P09105, sequence (P09105 whole entry, looked up): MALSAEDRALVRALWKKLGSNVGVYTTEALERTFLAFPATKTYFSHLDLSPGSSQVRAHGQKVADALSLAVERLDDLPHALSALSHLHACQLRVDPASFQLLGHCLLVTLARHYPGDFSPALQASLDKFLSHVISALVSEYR
inactive: IRAK-1-4 Inhibitor I 0.003 | ibrutinib 0.016 | [1] 0.01 | ralimetinib -0.034 | [2] -0.078 | [3] 0.095 | [4] -0.102 | pinometostat 0.004 | [5] 0.027 | [6] 0.147 | [7] 0.053 | [8] -0.14 | [9] 0.025 | [10] 0.052 | Nexturastat A -0.028 | vemurafenib -0.013 | [11] 0.004 | [12] -0.012 | givinostat -0.043 | barasertib 0.038

GCSH (UniProt P23434)
inactive: IRAK-1-4 Inhibitor I 0.027 | ibrutinib -0.002 | [1] 0.011 | ralimetinib -0.026 | [2] -0.031 | [3] -0.025 | [4] -0.049 | pinometostat -0.021 | [5] 0.029 | [6] 0.03 | [7] -0.024 | [8] 0.047 | [9] 0.279 | [10] 0.006 | Nexturastat A -0.06 | vemurafenib 0.079 | [11] -0.021 | [12] -0.139 | givinostat 0 | barasertib -0.095

FUCA2 (UniProt Q9BTY2)
UniProt Q9BTY2, sequence (Q9BTY2 whole entry, looked up): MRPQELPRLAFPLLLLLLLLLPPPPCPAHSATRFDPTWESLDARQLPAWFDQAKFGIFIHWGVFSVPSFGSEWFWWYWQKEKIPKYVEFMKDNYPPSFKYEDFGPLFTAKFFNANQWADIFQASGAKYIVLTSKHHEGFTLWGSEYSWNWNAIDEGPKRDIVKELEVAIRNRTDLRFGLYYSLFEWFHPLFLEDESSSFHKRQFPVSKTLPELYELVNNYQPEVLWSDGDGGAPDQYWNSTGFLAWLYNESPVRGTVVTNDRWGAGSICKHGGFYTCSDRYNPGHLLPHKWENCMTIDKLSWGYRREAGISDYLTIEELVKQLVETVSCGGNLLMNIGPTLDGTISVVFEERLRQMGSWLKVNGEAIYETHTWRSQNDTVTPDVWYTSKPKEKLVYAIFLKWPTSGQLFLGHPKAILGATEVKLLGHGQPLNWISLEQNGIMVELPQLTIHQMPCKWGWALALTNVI
inactive: IRAK-1-4 Inhibitor I -0.078 | ibrutinib 0.043 | [1] -0.056 | ralimetinib 0.019 | [2] 0.026 | [3] -0.09 | [4] -0.004 | pinometostat 0.036 | [5] -0.036 | [6] -0.12 | [7] 0.015 | [8] 0 | [9] 0.016 | [10] -0.02 | Nexturastat A -0.025 | vemurafenib 0.005 | [11] -0.053 | [12] -0.025 | givinostat -0.028 | barasertib -0.01

GTF2H3 (UniProt Q13889)
UniProt Q13889, sequence (Q13889 whole entry, looked up): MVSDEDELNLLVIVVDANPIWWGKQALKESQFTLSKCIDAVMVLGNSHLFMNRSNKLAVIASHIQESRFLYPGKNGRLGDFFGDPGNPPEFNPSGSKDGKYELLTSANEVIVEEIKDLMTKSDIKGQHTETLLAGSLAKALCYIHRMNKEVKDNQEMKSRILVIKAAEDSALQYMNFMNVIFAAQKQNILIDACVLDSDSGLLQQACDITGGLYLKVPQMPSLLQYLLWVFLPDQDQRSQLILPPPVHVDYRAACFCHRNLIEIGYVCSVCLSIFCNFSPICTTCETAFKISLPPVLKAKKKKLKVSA
inactive: IRAK-1-4 Inhibitor I -0.06 | ibrutinib 0.056 | [1] 0.063 | ralimetinib 0.049 | [2] 0.006 | [3] 0.011 | [4] 0 | pinometostat 0.06 | [5] -0.074 | [6] 0.02 | [7] -0.094 | [8] -0.008 | [9] -0.024 | [10] 0 | Nexturastat A 0.016 | vemurafenib -0.081 | [11] -0.021 | [12] -0.112 | givinostat 0.068 | barasertib -0.042

GALNT2 (UniProt Q10471)
UniProt Q10471, sequence (Q10471 whole entry, looked up): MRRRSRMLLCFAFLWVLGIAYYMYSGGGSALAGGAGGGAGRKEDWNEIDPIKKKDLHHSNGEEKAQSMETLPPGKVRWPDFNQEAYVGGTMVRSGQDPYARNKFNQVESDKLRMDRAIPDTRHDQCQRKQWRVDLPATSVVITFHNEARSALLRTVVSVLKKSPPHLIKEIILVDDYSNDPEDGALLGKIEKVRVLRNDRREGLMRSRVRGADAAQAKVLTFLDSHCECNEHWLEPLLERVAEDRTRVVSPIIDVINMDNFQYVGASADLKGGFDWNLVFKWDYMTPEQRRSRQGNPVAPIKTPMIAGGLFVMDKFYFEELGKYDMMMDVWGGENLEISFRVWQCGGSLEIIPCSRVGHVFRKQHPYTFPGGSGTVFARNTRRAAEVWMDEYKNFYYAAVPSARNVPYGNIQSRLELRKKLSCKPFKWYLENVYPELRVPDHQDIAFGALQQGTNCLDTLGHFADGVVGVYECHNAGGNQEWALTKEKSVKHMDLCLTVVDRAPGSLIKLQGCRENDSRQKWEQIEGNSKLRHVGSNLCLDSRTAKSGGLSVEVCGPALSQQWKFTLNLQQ
inactive: IRAK-1-4 Inhibitor I 0.009 | ibrutinib -0.019 | [1] -0.006 | ralimetinib 0.014 | [2] 0.027 | [3] -0.021 | [4] -0.02 | pinometostat -0.02 | [5] -0.028 | [6] 0.007 | [7] -0.003 | [8] -0.035 | [9] 0.016 | [10] 0.038 | Nexturastat A -0.032 | vemurafenib 0 | [11] 0.04 | [12] 0.03 | givinostat -0.005 | barasertib 0.011

GALK1 isoform 2 (UniProt P51570)
inactive: IRAK-1-4 Inhibitor I 0.046 | ibrutinib 0.024 | [1] 0.018 | ralimetinib 0.081 | [2] -0.081 | [3] -0.004 | [4] -0.121 | pinometostat 0.041 | [5] 0.023 | [6] -0.018 | [7] 0.244 | [8] 0.004 | [9] 0.144 | [10] 0.02 | Nexturastat A -0.082 | vemurafenib 0.144 | [11] 0.183 | [12] 0.033 | givinostat 0.018 | barasertib -0.007

HRC (UniProt P23327)
inactive: IRAK-1-4 Inhibitor I 0.002 | ibrutinib 0.003 | [1] 0.041 | ralimetinib -0.039 | [2] 0.132 | [3] 0.074 | [4] 0.011 | pinometostat 0.019 | [5] 0.011 | [6] -0.033 | [7] -0.199 | [8] 0.031 | [9] 0.008 | [10] 0.005 | Nexturastat A 0.041 | vemurafenib -0.044 | [11] -0.097 | [12] -0.025 | givinostat -0.059 | barasertib 0.021

GAPVD1 isoform 6 (UniProt Q14C86)
UniProt Q14C86, sequence (Q14C86 whole entry, looked up): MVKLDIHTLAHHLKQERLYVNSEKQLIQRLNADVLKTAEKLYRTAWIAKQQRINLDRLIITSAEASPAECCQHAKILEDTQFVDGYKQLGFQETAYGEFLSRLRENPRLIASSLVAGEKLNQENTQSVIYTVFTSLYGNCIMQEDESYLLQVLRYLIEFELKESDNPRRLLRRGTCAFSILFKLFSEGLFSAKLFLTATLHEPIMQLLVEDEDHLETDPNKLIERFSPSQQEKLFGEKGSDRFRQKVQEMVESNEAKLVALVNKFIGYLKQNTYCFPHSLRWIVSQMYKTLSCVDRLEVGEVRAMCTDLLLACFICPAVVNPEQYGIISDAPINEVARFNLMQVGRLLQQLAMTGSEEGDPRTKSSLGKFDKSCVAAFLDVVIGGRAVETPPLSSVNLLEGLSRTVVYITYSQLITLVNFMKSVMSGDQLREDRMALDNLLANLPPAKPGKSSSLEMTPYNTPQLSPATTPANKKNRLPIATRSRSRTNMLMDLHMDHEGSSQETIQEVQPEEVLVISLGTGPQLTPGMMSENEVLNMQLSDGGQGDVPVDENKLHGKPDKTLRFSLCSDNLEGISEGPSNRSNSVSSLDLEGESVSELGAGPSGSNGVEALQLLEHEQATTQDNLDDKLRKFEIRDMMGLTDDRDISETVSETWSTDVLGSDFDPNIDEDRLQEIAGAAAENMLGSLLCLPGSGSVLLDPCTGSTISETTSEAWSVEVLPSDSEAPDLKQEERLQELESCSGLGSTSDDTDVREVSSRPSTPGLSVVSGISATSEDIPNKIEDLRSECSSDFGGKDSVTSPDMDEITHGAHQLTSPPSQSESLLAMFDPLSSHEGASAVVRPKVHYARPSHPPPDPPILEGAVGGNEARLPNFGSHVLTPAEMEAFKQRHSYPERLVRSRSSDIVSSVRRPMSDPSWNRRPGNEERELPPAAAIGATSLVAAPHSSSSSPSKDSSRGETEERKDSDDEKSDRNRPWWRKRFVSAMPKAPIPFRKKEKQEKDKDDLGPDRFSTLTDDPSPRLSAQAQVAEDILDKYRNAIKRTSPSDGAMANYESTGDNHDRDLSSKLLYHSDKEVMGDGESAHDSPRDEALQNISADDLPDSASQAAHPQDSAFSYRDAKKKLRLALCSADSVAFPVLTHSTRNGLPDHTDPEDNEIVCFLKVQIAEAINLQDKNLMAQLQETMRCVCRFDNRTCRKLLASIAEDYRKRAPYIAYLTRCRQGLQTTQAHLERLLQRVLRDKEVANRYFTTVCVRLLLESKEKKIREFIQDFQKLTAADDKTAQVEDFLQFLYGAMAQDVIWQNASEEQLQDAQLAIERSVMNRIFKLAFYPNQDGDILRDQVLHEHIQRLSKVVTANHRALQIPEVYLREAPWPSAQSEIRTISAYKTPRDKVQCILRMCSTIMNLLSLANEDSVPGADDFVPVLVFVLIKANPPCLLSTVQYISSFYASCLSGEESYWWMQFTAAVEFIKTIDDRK
active: [3] -0.278
inactive: IRAK-1-4 Inhibitor I -0.044 | ibrutinib -0.087 | [1] 0.005 | ralimetinib 0.056 | [2] -0.111 | [4] 0.037 | pinometostat 0.094 | [5] 0.003 | [6] -0.003 | [7] 0.004 | [8] -0.041 | [9] 0.046 | [10] 0.019 | Nexturastat A 0.025 | vemurafenib 0.007 | [11] 0.13 | [12] 0.047 | givinostat 0.047 | barasertib 0.034

GIGYF2 (UniProt Q6Y7W6)
inactive: IRAK-1-4 Inhibitor I -0.01 | ibrutinib -0.039 | ralimetinib -0.041 | [2] -0.124 | [3] -0.115 | [4] 0.01 | pinometostat 0.082 | [5] 0.005 | [6] 0.021 | [7] -0.075 | [8] 0.058 | [9] 0.01 | [10] 0.044 | Nexturastat A 0.05 | vemurafenib 0.043 | [11] 0.048 | [12] 0.049 | givinostat 0.092 | barasertib 0.093
active: [1] -0.316

GLB1 (UniProt P16278)
UniProt P16278, sequence (P16278 whole entry, looked up): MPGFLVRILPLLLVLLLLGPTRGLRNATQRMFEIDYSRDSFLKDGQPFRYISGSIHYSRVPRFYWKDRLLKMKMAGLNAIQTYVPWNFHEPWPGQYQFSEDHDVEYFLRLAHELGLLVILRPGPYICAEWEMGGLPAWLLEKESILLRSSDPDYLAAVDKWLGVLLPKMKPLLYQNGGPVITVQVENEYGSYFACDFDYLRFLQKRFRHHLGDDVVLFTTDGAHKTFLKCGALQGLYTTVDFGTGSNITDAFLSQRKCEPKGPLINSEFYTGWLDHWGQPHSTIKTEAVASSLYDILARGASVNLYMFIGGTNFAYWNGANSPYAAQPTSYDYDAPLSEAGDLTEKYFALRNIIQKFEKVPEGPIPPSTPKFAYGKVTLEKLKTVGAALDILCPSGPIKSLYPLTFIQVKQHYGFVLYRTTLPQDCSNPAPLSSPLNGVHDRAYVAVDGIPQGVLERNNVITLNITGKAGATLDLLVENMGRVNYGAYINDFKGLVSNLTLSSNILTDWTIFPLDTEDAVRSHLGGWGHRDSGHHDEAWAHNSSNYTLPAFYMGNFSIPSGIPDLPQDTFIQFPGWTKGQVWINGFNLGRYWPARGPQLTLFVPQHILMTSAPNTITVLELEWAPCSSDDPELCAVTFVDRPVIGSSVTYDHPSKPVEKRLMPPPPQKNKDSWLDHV
active: [3] -0.282
inactive: IRAK-1-4 Inhibitor I 0.041 | ibrutinib 0.033 | [1] -0.005 | ralimetinib -0.009 | [2] 0.048 | [4] 0.062 | pinometostat 0.021 | [5] 0.014 | [6] -0.015 | [7] -0.051 | [8] -0.026 | [9] -0.033 | [10] -0.038 | Nexturastat A 0.086 | vemurafenib -0.017 | [11] -0.007 | [12] 0.003 | givinostat 0.002 | barasertib -0.027

FANCI (UniProt Q9NVI1)
UniProt Q9NVI1, sequence (Q9NVI1 whole entry, looked up): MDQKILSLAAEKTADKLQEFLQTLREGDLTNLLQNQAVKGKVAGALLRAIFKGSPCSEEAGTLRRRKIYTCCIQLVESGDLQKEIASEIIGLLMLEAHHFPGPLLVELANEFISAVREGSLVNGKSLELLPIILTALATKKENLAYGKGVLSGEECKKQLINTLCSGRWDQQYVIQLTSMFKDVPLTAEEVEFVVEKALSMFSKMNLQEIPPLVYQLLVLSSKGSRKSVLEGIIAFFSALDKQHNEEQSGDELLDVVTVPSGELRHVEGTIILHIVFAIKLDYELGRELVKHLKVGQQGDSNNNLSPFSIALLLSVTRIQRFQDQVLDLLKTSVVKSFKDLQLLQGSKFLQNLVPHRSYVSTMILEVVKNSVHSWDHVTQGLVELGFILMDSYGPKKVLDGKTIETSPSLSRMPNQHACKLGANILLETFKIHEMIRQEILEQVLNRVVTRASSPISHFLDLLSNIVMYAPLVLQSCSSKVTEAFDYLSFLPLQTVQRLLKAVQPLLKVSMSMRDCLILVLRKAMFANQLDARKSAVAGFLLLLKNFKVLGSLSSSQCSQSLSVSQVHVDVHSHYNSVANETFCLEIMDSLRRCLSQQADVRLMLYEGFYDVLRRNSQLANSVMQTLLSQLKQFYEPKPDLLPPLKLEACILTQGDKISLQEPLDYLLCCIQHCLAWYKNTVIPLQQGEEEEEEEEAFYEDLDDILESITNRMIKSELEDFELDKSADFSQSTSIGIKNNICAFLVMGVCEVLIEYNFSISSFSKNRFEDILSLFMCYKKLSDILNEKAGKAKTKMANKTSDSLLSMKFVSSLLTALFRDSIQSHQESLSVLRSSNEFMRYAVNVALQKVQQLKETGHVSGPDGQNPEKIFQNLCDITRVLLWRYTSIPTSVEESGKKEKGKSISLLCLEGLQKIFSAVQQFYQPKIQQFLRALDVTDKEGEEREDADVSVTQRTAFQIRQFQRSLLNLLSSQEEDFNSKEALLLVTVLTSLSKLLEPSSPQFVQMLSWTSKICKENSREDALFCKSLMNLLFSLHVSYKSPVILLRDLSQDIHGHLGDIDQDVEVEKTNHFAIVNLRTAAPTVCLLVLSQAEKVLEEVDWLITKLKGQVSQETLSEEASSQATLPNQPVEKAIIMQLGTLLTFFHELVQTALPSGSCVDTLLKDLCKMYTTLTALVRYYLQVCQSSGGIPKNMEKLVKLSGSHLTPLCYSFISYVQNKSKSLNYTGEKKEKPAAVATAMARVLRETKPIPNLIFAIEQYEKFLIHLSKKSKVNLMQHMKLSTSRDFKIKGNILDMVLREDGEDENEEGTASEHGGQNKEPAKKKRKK
inactive: IRAK-1-4 Inhibitor I -0.043 | ibrutinib -0.082 | [1] -0.148 | ralimetinib -0.008 | [2] -0.146 | [4] -0.136 | pinometostat 0.006 | [5] -0.038 | [6] -0.098 | [7] 0.012 | [8] 0.018 | [9] 0.01 | [10] 0.046 | Nexturastat A -0.054 | vemurafenib 0.016 | [11] 0.087 | [12] 0.009 | givinostat 0.043 | barasertib 0.029
active: [3] -0.377

GNAS (UniProt Q5JWF2)
inactive: IRAK-1-4 Inhibitor I -0.04 | ibrutinib 0.001 | [1] -0.059 | ralimetinib 0.009 | [2] 0.022 | [3] 0.041 | [4] -0.009 | pinometostat 0 | [5] -0.059 | [6] 0.073 | [7] 0.105 | [8] -0.043 | [9] -0.014 | [10] -0.027 | Nexturastat A -0.01 | vemurafenib 0.034 | [11] -0.027 | [12] 0.067 | givinostat -0.036 | barasertib -0.011

HNRNPH1 (UniProt P31943)
inactive: IRAK-1-4 Inhibitor I -0.032 | ibrutinib 0.048 | [1] -0.176 | ralimetinib -0.018 | [2] 0 | [4] 0.131 | pinometostat 0.031 | [5] 0.011 | [6] -0.045 | [7] 0.077 | [8] -0.044 | [9] 0.005 | [10] 0.047 | Nexturastat A 0.201 | vemurafenib 0.086 | [11] 0.144 | [12] 0.029 | givinostat 0.115 | barasertib 0.05
active: [3] -0.427

HSD17B12 (UniProt Q53GQ0)
active: [2] 0.289
inactive: IRAK-1-4 Inhibitor I -0.01 | ibrutinib 0.038 | [1] -0.127 | ralimetinib -0.037 | [3] 0.22 | [4] -0.062 | pinometostat -0.064 | [5] 0.015 | [6] 0.031 | [7] 0.094 | [8] 0.032 | [9] 0 | [10] 0.022 | Nexturastat A -0.111 | vemurafenib -0.006 | [11] -0.01 | [12] -0.141 | givinostat -0.018 | barasertib -0.04

IGF2BP2 (UniProt Q9Y6M1)
inactive: IRAK-1-4 Inhibitor I -0.168 | ibrutinib 0.048 | [1] -0.011 | ralimetinib 0.209 | [2] 0.037 | [3] -0.249 | [4] 0.106 | pinometostat 0.477 | [5] 0.087 | [6] -0.054 | [7] 0.009 | [8] -0.001 | [9] -0.008 | [10] -0.094 | Nexturastat A 0.383 | vemurafenib 0.065 | [11] 0 | [12] -0.011 | givinostat 0.153 | barasertib -0.041

Source: the supplement of paper PMC10849652
